# In PubChem BioAssay (NCI):
# Where “and” joins values, the source holds several entries; their conditions need not be identical. Equal values may be shown once. About 83,000 compounds went through this panel and 20% of them were active in at least one assay; those are over-represented in the sample as a whole.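 For each line, cells grew in 96-well plates with the test compound present at a single concentration for 48 hours.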 Values without a mark were called inactive. Calls of active or inactive are those of the source.
# System: A549/ATCC NSCLC
# Assay: NCI-60 one-dose screen, 48 h (100 = growth as untreated, 0 = no growth, -100 = all killed)
# Conditions: 10 µM
# Procedure: Growth inhibition of the A549/ATCC human Non-Small Cell Lung tumor cell line is measured as a screen for anti-cancer activity. Cells are grown in 96 well plates and exposed to the test compound for 48 hours. Compounds are tested at a single concentration, which is 10^-5 M for most compounds. The reported endpoint is percent growth (GI% or GIPRCNT), where numbers from 0 - 100% represent growth inhibition, and numbers from -100% - 0 represent cell death. For example, a value of 40 represents 60% growth inhibition. A value of 0 means no net growth occurred over the course of the experiment. A value of -40 indicates 40% of cells at the beginning of the experiment died by the end of the experiment. A value of -100 means all cells are dead at the end of the experiment.
# NCI-60 Human Tumor Cell Lines Screen was performed using the standard one-dose NCI protocol, which is described in more detail at https://dtp.cancer.gov/discovery_development/nci-60/default.htm.
# Compounds with GIPRCNT values below 10 were considered active. Activity score was based on GIPRCNT using the following formula: […]
# Score is 0 for GIPRCNT values of 100 or above, 50 for GIPRCNT values of 0, and 100 for GIPRCNT values of -100.
row,SMILES,growth
1,CC(C)c1cc([N+](=O)[O-])cc([N+](=O)[O-])c1O,103%
2,COc1cc(/C=C(/C)[N+](=O)[O-])ccc1O,57.4% and 48.9%
3,Cc1cc(C(C)(C)c2ccc(O)c(C)c2)ccc1O,75.7%
4,COC12c3c(C)cc(O)c4c(=O)occ(c34)C(=O)C1C13COC(=O)c4c(O)cc(C)c(c41)C(=O)C2C3OC(C)=O (stereo not given),107%
5,CC[C@@H](C)[C@@H]1NC(=O)C(NC(=O)C(CC(C)C)N(C)C(=O)C2CCCN2C(=O)C(C)O)C(C)OC(=O)C(Cc2ccc(OC)cc2)N(C)C(=O)C2CCCN2C(=O)C(CC(C)C)NC(=O)C(C)C(=O)C(C(C)C)OC(=O)C[C@H]1O (stereo not given in full),-80.2% (active)
6,S=C=NCCc1ccccc1,61.7%
7,CN(CCCl)c1ccc(/C=C/C2=[N+](C)c3ccccc3C2(C)C)cc1,31.8%
8,[Cl][Hg][c]1ccc2ccccc2c1,19.6%
9,O=[P+](O)c1ccccc1,107%
10,NC(=O)c1cc([N+](=O)[O-])c(Cl)c([N+](=O)[O-])c1,98.4%
11,CN(C)CC1(N)C(=O)NC(=O)NC1=O,94.2%
12,O=C1C(=O)c2ccccc2-c2ccccc21,-47.9% (active)
13,CC1CCC2(OC1)OC1C(O)C3C4CCC5CC(OC6OC(CO)C(OC7OC(CO)C(O)C(OC8OCC(O)C(O)C8O)C7OC7OC(CO)C(O)C(OC8OC(CO)C(O)C(O)C8O)C7O)C(O)C6O)C(O)CC5(C)C4CCC3(C)C1C2C (stereo not given),-40.2% (active)
14,NC(=O)c1cc([N+](=O)[O-])c(Cl)c([N+](=O)[O-])c1Cl,89.6%
15,CCOP(=O)(OCC)/C(C#N)=C/c1ccc(Br)cc1,102%
16,COc1ccc2c(ccc3oc([N+](=O)[O-])cc32)c1,0.82% (active)
17,COC12C(COC(N)=O)C3=C(C(=O)C(C)=C(N)C3=O)N1CC1C2N1C (stereo not given),47.5%
18,COC(=O)C1C(O)C(C)C(O)C(C)/C=C\C=C(C)C(=O)Nc2c(C)c(OC(C)=O)c3c(c2O)C(=O)C(C)=C2OCOC(=C23)C(C)=CC(C)(O)C(O)C(C)C1O (stereo not given),98.5%
19,COC(C(=O)C(O)C(C)O)C1Cc2cc3cc(OC4CC(OC(C)=O)C(OC5CC(O)C(OC)C(C)O5)C(C)O4)cc(O)c3c(O)c2C(=O)C1OC1CC(OC2CC(OC3CC(C)(O)C(OC(=O)C(C)C)C(C)O3)C(O)C(C)O2)C(O)C(C)O1 (stereo not given),-39.3% (active)
20,O=c1[nH]c2ccccc2n1C1CCN(CCCC(c2ccc(F)cc2)c2ccc(F)cc2)CC1,39.5% and 10.9%

row,SMILES,growth
1,CC(=O)Nc1c2sscc-2n(C)c1=O,-65% (active)
2,COc1ccc(/C=C(\C)[N+](=O)[O-])cc1OC,36.3%
3,CC/C(=C/c1ccc(OC)cc1OC)[N+](=O)[O-],65.1%
4,O=C1CCC(=O)N1SC(Cl)(Cl)Cl,107%
5,COC1CC2C=C(C)/C=C/C=C/C(=O)NC(c3ccccc3)C/C=C/CCC(O)CC(=O)C2=C1O (stereo not given),-82.7% (active)
6,C/C1=C\[C@H](C)C[C@H](C)OC(=O)C[C@H](c2ccc(O)cc2)NC(=O)[C@@H](Cc2c(Br)[nH]c3ccccc23)N(C)C(=O)[C@H](C)NC(=O)[C@@H](C)C1,3.5% (active)
7,CC12OOC(c3ccccc31)c1c2ccc2ccccc12 (stereo not given),65.4%
8,COc1ccccc1/C=C/[N+](=O)[O-],75.5%
9,C[C@@H]1C[C@@H]([C@H](O)CC2CC(=O)NC(=O)C2)C(=O)[C@@H](C)C1,0.381% (active)
10,C[C@]12CC[C@H]3[C@@H](CCC4=CC(=O)CC[C@@H]43)[C@@H]1CC[C@@H]2OC(=O)N(CCCl)N=O,40.7%
11,O=[N+]([O-])c1ccc(Br)c([N+](=O)[O-])c1,104%
12,CC(C)C1(NC(=O)C2CC3c4cccc5[nH]cc(c45)CC3N(C)C2)OC2(O)C3CCCN3C(=O)C(Cc3ccccc3)N2C1=O (stereo not given),107%
13,Oc1c(Cl)cc(Cl)c2ccccc12.[Cu+2],111%
14,Cc1ccc(C(=O)C2C(c3ccccc3)N2C2CCCCC2)cc1 (stereo not given),99.9% and 105%
15,C[CH2][Hg][S]c1ccccc1C(=O)O,35%
16,C/C(=C\c1ccc(Cl)c(Cl)c1)[N+](=O)[O-],74.3% and 76.6%
17,O=[N+]([O-])c1cc[n+]([O-])c2ccccc12,-25.1% (active)
18,O=[N+]([O-])/C=C\c1ccc2c(c1)OCO2,81.7%
19,COc1ccccc1[As]=[As]c1ccccc1OC (stereo not given),-88.1% (active)
20,COc1cc2c(c(OC)c1OC)-c1ccc(O)c(=O)cc1[C@@H](NC(C)=O)CC2,31.9%
